Only some compounds are listed: those with a hit (about 3.4% of all), similar ones and a draw of the others.
GLS inhibitor = glutaminase GLS (human) inhibition; GLS enzymatic activity, qHTS titration; Potency, µM (series often up to 45.5 µM), without a hit: at the top dose activity change, negative = inhibition, hits mostly inhibitors; actives 0.21% (n = 410,000); AID 624170; further: on the % scale 0 is the no-effect control and ±100 the full control effect
Target sequence (O94925 whole entry, looked up): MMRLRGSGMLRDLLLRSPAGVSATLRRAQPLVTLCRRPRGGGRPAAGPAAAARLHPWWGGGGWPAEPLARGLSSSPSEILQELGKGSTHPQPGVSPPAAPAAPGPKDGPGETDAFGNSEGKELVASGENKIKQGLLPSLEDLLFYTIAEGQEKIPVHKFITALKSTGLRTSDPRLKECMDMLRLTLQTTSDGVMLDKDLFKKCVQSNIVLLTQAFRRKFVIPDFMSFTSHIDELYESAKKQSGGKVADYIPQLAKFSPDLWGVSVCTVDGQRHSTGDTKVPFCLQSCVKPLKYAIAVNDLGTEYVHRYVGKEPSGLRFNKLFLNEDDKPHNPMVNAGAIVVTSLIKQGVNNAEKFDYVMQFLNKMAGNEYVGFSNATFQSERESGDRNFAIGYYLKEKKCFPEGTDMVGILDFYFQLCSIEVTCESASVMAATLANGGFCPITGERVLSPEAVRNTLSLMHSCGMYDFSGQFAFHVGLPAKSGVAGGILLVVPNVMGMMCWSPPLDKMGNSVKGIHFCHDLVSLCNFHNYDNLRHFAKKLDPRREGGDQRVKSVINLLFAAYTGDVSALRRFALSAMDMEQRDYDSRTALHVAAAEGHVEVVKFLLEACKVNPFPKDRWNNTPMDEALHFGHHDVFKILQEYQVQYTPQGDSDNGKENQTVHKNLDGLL
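Coupled fluorescence readout: glutamate oxidase/HRP/Amplex Red detect glutamate formed by hKGA from L-glutamine (1 mM solution added). Buffer 45 mM KH2PO4 pH 8.2, 0.02% Tween-20; reads at t0 and 30 min RT.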
Mito fusion act = inhibitors of mitochondrial division or activators of mitochondrial fusion | S. cerevisiae fusion-defective mutant growth rescue, CellTiterGlo 48 h | actives 0.23% (n = 320,000) | AID 485298 | Potency, µM (top dose mostly 46.1 µM), for the others: at the highest dose growth rescue (activation), hits mostly activators; further: % of control where 0% means no effect; nearly all actives have a fitted effect of over 45% in size
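Read-out: ATP-based luminescence (CellTiterGlo, 10 min ambient) reporting growth of fusion-defective ts yeast after 48 hours at 37C on glycerol/ethanol YPEG medium in the presence of compound.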
PLK1 PBD inh = inhibitors of human PLK1 polo-box domain binding. P53350. Plk1 PBD binding of FITC phosphopeptide, fluorescence polarization. Potency, µM, for inactives: max response, negative = inhibition, usual class: inhibitors. actives 2.8% (n = 360,000); further: series mostly up to about 57 µM; on the % scale 0 is the no-effect control and ±100 the full control effect; nearly all actives have a fitted effect of over 65% in size
PKM2 act = activators of human pyruvate kinase M2. purified PKM2, Kinase-Glo ATP luminescence, activation; response scale: 0% is enzyme alone, no compound. Potency, µM (highest dose often 57.5 µM), inactives show top-dose activation, usual class: activators. P14618. actives 0.34% (n = 260,000); further: on the % scale 0 is the no-effect control and ±100 the full control effect; nearly all actives have a fitted effect of over 55% in size
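ATP formation by purified human PK-M2, quantified via coupled luciferase luminescence after 1 h at room temperature with 0.1 mM ADP and 0.5 mM PEP final.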
VDR inhibitor = blocks the human vitamin D receptor | P11473 | VDR-SRC2-3 peptide fluorescence polarization, 2 h | Potency, µM, inactives show max response, negative = inhibition, actives largely listed as inhibitors | actives 0.93% (n = 400,000); further: on the % scale 0 is the no-effect control and ±100 the full control effect
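Signal is fluorescence polarization, reporting how far test compounds block the interaction of VDR with the SRC2-3 coregulator peptide after a 2 h room-temperature incubation.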
GCN5L2 inh = GCN5L2 (KAT2A) acetyltransferase inhibition; Q92830; GCN5L2 HAT assay, ThioGlo1 CoA-SH fluorescence; Potency, µM (doses to about 58.9 µM), for the others: top-dose activity change, negative = inhibition, usual class: inhibitors; actives 0.21% (n = 390,000); AID 504327; further: on the % scale 0 is the no-effect control and ±100 the full control effect
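Enzyme at 20nM final was mixed with library compounds for 15 min at room temperature. Peptide H3(1-25) at 75uM, acetyl-CoA at 70uM and ThioGlo1 at 50uM were then added. Plates were read immediately and after 20 min (Ex340nm/Em540nm).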
TbPYK inh = confirmation of Trypanosoma brucei pyruvate kinase inhibitors; shares compounds with PLK1 PBD inh; actives 67% (n = 890); AID 720569; recombinant TbPYK, Kinase-Glo ATP luminescence; Potency, µM (highest dose often 76.9 µM), for the others: at the highest dose activity change, negative = inhibition, actives largely listed as inhibitors; further: on the % scale 0 is the no-effect control and ±100 the full control effect; nearly all actives have a fitted effect of over 70% in size
TbPYK orthogonal = TbPYK inhibition, orthogonal confirmation; shares compounds with PLK1 PBD inh; recombinant TbPYK, ADP-Glo luminescence, 60 min; Potency, µM (highest dose often 76.9 µM), for the others: top-dose activity change, negative = inhibition, most hits filed as inhibitors; actives 62% (n = 890); AID 720584; further: on the % scale 0 is the no-effect control and ±100 the full control effect; nearly all actives have a fitted effect of over 75% in size
Starred values were filed as active, the others as inactive; u = inconclusive; x = no result given; [ ] = another dose, or the depositor's remark. The call rests on the fitted dose curve; in most records, active means well fitted curve in the direction sought with a large enough effect; inconclusive means small, poorly fitted or top-dose-only effect, or another doubt; inactive means no such curve, though single readings can be large; an effect the other way counts as inactive or inconclusive. Potency means the concentration at half of the fitted maximal effect.

SMILES | GLS inhibitor | Mito fusion act | PLK1 PBD inh | PKM2 act | VDR inhibitor | GCN5L2 inh | TbPYK inh | TbPYK orthogonal
O=C(CSc1ncnc2sc3c(c12)CCCC3)c1ccccc1 | -0.7% | 4.0% | -2.8% | 7.5% | -10.4% | -3.4% | x | x
O=C(O)CC(C(=O)O)N1C(=O)/C(=C/C=C/c2ccco2)SC1=S (stereo not given) | 2.82µM* | -2.4% | 2.38µM* | 7.4% | 66.7% | -13.5% | u | u
Cc1ncc(CO)c(/C=N/NC(=O)c2ccc(O)cc2)c1O | 15.2% | -2.6% | -2.7% | -1.0% | -10.0% | u | x | x
O=C(NCc1ccccc1)c1ccc2nc(-c3ccco3)c(-c3ccco3)nc2c1 | -20.1% | 0.6% | 7.52µM* | 23.0% | 39.8µM* | u | 17.8µM* | 17.8µM*
Cc1ccc(O)c(N=Nc2ccccc2)n1 | 18.4% | 4.8% | -7.8% | x | 0.1% | -9.1% | 10µM* | 15.5%
O=S1(=O)CC(N2CCN(CCO)CC2)CN1Cc1cn(Cc2ccc(F)cc2)nn1 (stereo not given) | -6.2% | x | 2.2% | x | x | x | x | x
CCN(CC)c1ccc(C(=C2C=CC(=[N+](CC)CC)C=C2)c2ccc(S(=O)(=O)O)cc2S(=O)(=O)[O-])cc1 | -6.8% | x | -13.2% | x | 57.1% | x | 15.8µM* | 2.3%
Cc1ccc(CN(C)C(=O)c2cc(COc3cccc(C(F)(F)F)c3)on2)o1 | -6.6% | 2.4% | u | 18.8% | 89.1µM* | -3.2% | 12.6µM* | 11.2µM*
O=C(NCCCO)c1ccc2nc(-c3ccco3)c(-c3ccco3)nc2c1 | -19.4% | -4.4% | 29.9µM* | 1.8% | 79.4µM* | -8.0% | 22.4µM* | 35.5µM*
COC(=O)CSc1nc(C)c2c(n1)CCCC2 | 1.5% | -3.8% | -17.5% | 0.8% | 4.9% | -3.0% | x | x
O=C(O)C1CCc2sc3[nH]c(=S)n(-c4ccccc4)c(=O)c3c21 (stereo not given) | 0.0% | 4.8% | u | -2.8% | -15.9% | -16.7% | 2µM* | 3.16µM*
CCOc1ccc(C(=S)N2CCN(C)CC2)cc1 | 14.4% | -0.7% | 13.4µM* | -17.5% | u | 4.1% | 12.6µM* | 4.47µM*
CN(C)c1ccc(Cc2cc3c(O)ccc(O)c3cc(Cc3ccc(N(C)C)cc3)c2=O)cc1 | -6.4% | x | 0.947µM* | x | 44.7µM* | x | 3.55µM* | 3.55µM*
CCN1/C(=C2\C(=O)N(C)C(=S)N2C)C=Cc2ccccc21 | u | -3.6% | 0.2% | -20.0% | 0.1% | -5.6% | u | u
Cc1ccc(/C=C2/NC(=O)N(Cc3ccccc3)C2=O)o1 | -1.5% | 18.1% | 33.7% | u | 89.1µM* | u | 15.8µM* | 31.6µM*
C1=CC2c3ccccc3NC(c3ccncc3)C2C1 (stereo not given) | -10.8% | -4.3% | u | 18.8% | u | -3.4% | 17.8µM* | 15.8µM*
O=C(N[C@@H]1CC[C@@H](CCn2cc(-c3ccccc3)nn2)O[C@@H]1CO)c1cnccn1 | x | x | -10.0% | x | x | x | x | x
COC(=O)N1C2=C(c3ccccc3[C@@H]1CC(=O)Nc1ccc3cc4ccccc4cc3c1)[C@@H]1C(=O)N(c3ccccc3)C(=O)[C@@H]1[C@H](C)C2 | x | x | x | -3.1%[11.5 µM] | x | x | x | x
O=C(Nc1ccccc1)c1ccc2nc(-c3ccco3)c(-c3ccco3)nc2c1 | -18.3% | 3.4% | 26.7µM* | 14.5% | u | u | u | u
O=C1N(Cc2ccccc2)CC2(Br)COCOC12O (stereo not given) | -4.6% | x | 2.67µM* | x | u | x | 1.12µM* | 3.55µM*
CC(C)C[C@@H](CC(=O)N[C@@H](CCC(=O)O)CC(=O)O)NC(=O)[C@@H]1CCCC[C@H]1NC(=O)C[C@H](CCCN)NC(=O)C[C@H](Cc1ccccc1)NC(=O)[C@@H]1CNCC[C@H]1N | x | x | x | x | 4.7% | x | x | x
CN1CCN(c2ccc(S(=O)(=O)N3CCCCC3)cc2NC(=O)c2ccc3ccccc3c2)CC1 | 12.4% | -8.9% | -2.8% | -1.0% | -7.6% | -9.4% | x | x
CC1(C)CC(=O)C(=CN2CCOCC2)C(=O)C1 | 19.1% | 16.1% | -16.8% | 5.0% | -0.1% | -16.8% | x | x
COC1=CC(=O)C(C2CC(=O)c3c(O)cc(O)cc3O2)=CC1=O (stereo not given) | 29.6% | x | 4.23µM* | x | 79.4µM* | x | 15.8µM* | 28.2µM*
O=C(CCSCCC(=O)NCc1ccco1)NCc1ccco1 | -27.5% | 0.1% | 21.2µM* | -2.5% | u | -12.2% | u | u
SMILES | GLS inhibitor | Mito fusion act | PLK1 PBD inh | PKM2 act | VDR inhibitor | GCN5L2 inh | TbPYK inh | TbPYK orthogonal
COC(=O)[C@]12CCCCC=C1N(CCC1=CCCCC1)C(=O)[C@H](CC(=O)NCC13CC4CC(CC(C4)C1)C3)C2 | 1.9% | x | -5.5% | x | x | x | x | x
CCC1Oc2ccc(C)cc2N(CC(=O)N2CCOCC2)C1=O (stereo not given) | 1.7% | 9.7% | -3.7% | 0.3% | -2.6% | -0.1% | x | x
Cc1ccc(NC(=S)Nn2cnnc2)c(C)c1 | x | 1.5% | x | -9.4% | x | -3.9% | x | x
S=C(c1ccc(-c2cccc(Cl)c2)o1)N1CCCCC1 | u | -4.8% | u | u | 3.6% | -4.1% | x | x
Fc1ccc2nc(Nc3nc4cc5c(cc4s3)OCO5)sc2c1 | -1.2% | 9.0% | 1.1% | 3.9% | -0.7% | -3.8% | x | x
CCSc1nc2c([nH]1)c(=O)n(C)c(=S)n2C | 2.3% | x | 3.36µM* | x | 22.4µM* | x | 5.01µM* | 10µM*
[C-]#[N+]c1cc(-c2ccncc2)c(C)[nH]c1=O | x | x | x | x | -5.2% | -28.5% | x | x
O=S(=O)(c1ccc(NC(=S)N/N=C/c2ccc(O)c(O)c2)cc1)N1CCOCC1 | u | 3.0% | -17.2% | -6.1% | 0.5% | -13.3% | x | x
COc1ccccc1NS(=O)(=O)c1cccc(NC(=O)Nc2cccc(Cl)c2)c1 | -1.9% | 0.1% | 7.6% | -2.0% | 4.7% | -17.1% | x | x
CC(=O)c1ccc(S(=O)(=O)Nc2cccc(-c3ccc(N4CCOCC4)nn3)c2)cc1 | 14.7% | -1.2% | -13.4% | x | -4.2% | -17.2% | x | x
COCCN=C1NN=C(c2ccc(C)c([N+](=O)[O-])c2)CS1 | 24.8% | -4.0% | 26.7µM* | 0.7% | u | -1.9% | u | u
COc1cccc2c1OC(=O)CC2c1ccc(C)cc1 (stereo not given) | x | x | x | x | 7.1% | u | x | x
CS(=O)(=O)OCCCNCCCOS(C)(=O)=O | 2.7% | x | x | x | x | x | x | x
Oc1ccc2c(c1)OCC1(O)Cc3cc(O)c(O)cc3C21 (stereo not given) | u | x | u | x | 79.4µM* | -9.4% | 2.24µM* | 3.16µM*
